The target of assay [1] is Cytochrome P450 3A4 (Homo sapiens) (UniProt P08684). Briefly: qHTS Assay for Inhibitors and Substrates of Cytochrome P450 3A4 (AID 884). Note: potency is the fitted concentration of half-maximal effect; nearly all actives have a fitted effect of over 50% in size. The gist of the method: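 Luminescent readout of luciferin produced by CYP3A4 (20 nM) dealkylation of Luciferin-PPXE, 25 uM (its KM). NADPH-driven reaction ran 60 min at RT after 10 min compound preincubation; data scaled to 57 uM ketoconazole as 100% inhibition.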
Cytochrome P450 3A4 (Homo sapiens), sequence (P08684 whole entry, looked up): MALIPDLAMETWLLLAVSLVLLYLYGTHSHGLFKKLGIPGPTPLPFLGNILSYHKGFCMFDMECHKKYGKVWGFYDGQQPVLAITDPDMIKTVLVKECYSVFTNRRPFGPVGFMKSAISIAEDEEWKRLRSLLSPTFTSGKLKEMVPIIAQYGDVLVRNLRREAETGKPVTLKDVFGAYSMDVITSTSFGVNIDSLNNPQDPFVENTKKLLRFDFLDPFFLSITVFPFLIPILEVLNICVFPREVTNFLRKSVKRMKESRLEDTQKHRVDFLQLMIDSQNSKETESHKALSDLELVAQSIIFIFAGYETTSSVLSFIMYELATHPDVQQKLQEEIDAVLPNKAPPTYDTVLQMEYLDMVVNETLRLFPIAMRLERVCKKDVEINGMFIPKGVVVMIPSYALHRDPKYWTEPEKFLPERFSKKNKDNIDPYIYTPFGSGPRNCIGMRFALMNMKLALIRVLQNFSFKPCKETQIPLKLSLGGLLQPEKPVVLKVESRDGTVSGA
On the technique in general: qHTS replaces the single test concentration by a dilution series.

The target in assay [2] is Cytochrome P450 2D6 (Homo sapiens) (UniProt P10635). Nature of the assay: qHTS Assay for Inhibitors and Substrates of Cytochrome P450 2D6 (AID 891). Note: potency is the fitted concentration of half-maximal effect; nearly all actives have a fitted effect of over 60% in size. In a few lines: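 Luminescent read-out of luciferin formed by 5 nM human CYP2D6 demethylating 30 uM Luciferin-ME EGE (Km level) over 60 min at room temperature after NADPH regeneration addition. Data normalized to full inhibition by 1.43 uM quinidine.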

In assay [3] the target is Dual specificity protein kinase CLK4 (Homo sapiens) (UniProt Q9HAZ1). Briefly: qHTS Assay for Inhibitors of CDC-like Kinase 4 (ADP-FP Assay) (AID 1795). Note: series mostly up to about 50 µM; % is set by controls: 0 for no effect and ±100 for the full control effect; nearly all actives have a fitted effect of over 60% in size. The gist of the method:
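Recombinant human Clk4 (6.25 nM) phosphorylated RS repeat peptide (100 uM) with 1 uM ATP in Tris pH 7.5/MgCl2/EGTA/DTT/Triton buffer for one hour. ADP was quantified by Transcreener competitive fluorescence polarization against an ADP calibration curve.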

Assay [4] addresses Tyrosyl-DNA phosphodiesterase 1 (Homo sapiens) (UniProt Q9NUW8). Nature of the assay: Confirmation Assay for Inhibitors of Tyrosyl-DNA Phosphodiesterase (TDP1) (AID 489007). Note: potency is the fitted concentration of half-maximal effect; nearly all actives have a fitted effect of over 40% in size. To be noted: recombinant human TDP1 enzymatic activity, dose-response. In a few lines: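 Loss of AlphaScreen signal reports Tdp1 cleavage of a dual-labelled DNA substrate. Conditions: 1 nM E. coli-derived enzyme, 15 nM substrate, 15 min compound preincubation, 5 min reaction, 10 min bead incubation, all at room temperature.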

Assay [5] can be described thus: qHTS for Inhibitors of the vitamin D receptor (VDR): Hit Validation using a Texas Red Assay (AID 602201). Note: % is set by controls: 0 for no effect and ±100 for the full control effect. In a few lines: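 Fluorescence polarization with 1.5 uM VDR-LBD, LG19078 and 7 nM Texas Red (final). After 2 hours at ambient temperature, read at Ex 595 nm/Em 615 nm.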
The target of assay [6] is Bifunctional 3'-5' exonuclease/ATP-dependent helicase WRN (Homo sapiens) (UniProt Q14191). Briefly: qHTS for Inhibitors of WRN Helicase: Confirmatory Assay for Cherry-picked Compounds. (AID 720497). Note: potency is the fitted concentration of half-maximal effect; nearly all actives have a fitted effect of over 65% in size. To be noted: WRN helicase DNA unwinding, fluorescence kinetic. In a few lines:
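WRN at 20 nM final was preincubated with compound for 15 min at room temperature; the reaction was started with 100 nM forked duplex oligonucleotide and 2 mM ATP (final). Red fluorescence (ex 525/em 598 nm) was read kinetically, with inhibition normalized to enzyme-only and buffer-only wells.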

A short description of assay [7]: qHTS for Inhibitors of WRN Helicase: Thiazole Orange DNA Binding Counterscreen (AID 720499).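 Note: drop in dye fluorescence marks compound binding to DNA; % is set by controls: 0 for no effect and ±100 for the full control effect; nearly all actives have a fitted effect of over 60% in size.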 In a few lines: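 Here, compounds that displace thiazole orange (100 nM) from unlabeled DNA (50 nM) lower fluorescence, read at excitation 480 nm and emission 530 nm after a 15 min room-temperature incubation.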
For assay [8], the target named is RecQ-like DNA helicase BLM (Homo sapiens) (UniProt P54132). Nature of the assay: qHTS for Inhibitors of WRN Helicase: BLM Helicase Counterscreen for WRN Inhibitors (AID 720503). Note: potency is the fitted concentration of half-maximal effect; nearly all actives have a fitted effect of over 60% in size. To be noted: Recombinant BLM helicase DNA unwinding, red fluorescence. In a few lines:
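BLM at 1 nM was preincubated with compound for 15 min at room temperature in 25 mM Tris-HCl pH 8.0, 50 mM NaCl, 2 mM MgCl2, 1 mM DTT and 0.01% Tween-20. Unwinding was started with 100 nM DNA and 2 mM ATP (final). Fluorescence (ex 525/em 598 nm) was read twice, 15 min apart, and normalized to enzyme-free and DMSO controls.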

Assay [9] concerns the target Flap endonuclease 1 (Homo sapiens) (UniProt P39748). Nature of the assay: qHTS Assay for the Inhibitors of FEN1: Confirmatory Assay for Cherry-picked Compounds (AID 720498). To be noted: FEN1 flap cleavage, TAMRA/BHQ2 fluorogenic DNA substrate. The gist of the method: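 Human FEN1 (10 nM reagent) was preincubated with compounds for 15 min at room temperature, then 50 nM final double-flap DNA substrate (5'-TAMRA flap, BHQ-2 quencher strand) was added. Fluorescence (ex 525/em 598 nm) was read at 0 and 15 min.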

For assay [10], the target named is DNA polymerase kappa (Homo sapiens) (UniProt Q9UBT6). Nature of the assay: qHTS for Inhibitors of Polymerase Kappa: Confirmatory Assay for Cherry-picked Compounds (AID 720501). Note: potency is the fitted concentration of half-maximal effect. To be noted: purified Pol-kappa, fluorescent strand-displacement substrate. The gist of the method: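 10 nM human Pol-kappa was preincubated with compound 15 min at room temperature, then 50 nM (final) primer/template substrate with TAMRA-labeled reporter strand and BHQ-2-labeled template added. Fluorescence (Ex 525, Em 598 nm) read at 0 and 10 min.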

Assay [11] can be described thus: NCATS anti-infectives library activity on HEK293 viability as a counter-qHTS vs the C. elegans viability qHTS (AID 1745854).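 Note: HEK293 cells exposed to compounds for 24 hr before the viability read; % is set by controls: 0 for no effect and ±100 for the full control effect.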 In a few lines:
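Compound titrations (final up to 41.7 uM) were incubated with HEK293 cells for 24 hr at 37C under 5% CO2. Viable cells were quantified with CellTiter-Glo after 10 min at ambient temperature.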

Assay [12] addresses Rap guanine nucleotide exchange factor 3 (Homo sapiens) (UniProt O95398). Briefly: Confirmatory qHTS for agonist of cAMP-regulated guanine nucleotide exchange factor 3 (EPAC1) (AID 1645881).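 Note: EPAC1 catalysed release of BODIPY-GDP from Rap1B seen as fluorescence loss; 100% = effect of cAMP agonist control; nearly all actives have a fitted effect of over 75% in size.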
The target of assay [13] is Rap guanine nucleotide exchange factor 4 (Homo sapiens) (UniProt Q8WZA2). Briefly: Confirmatory qHTS for agonist of cAMP-regulated guanine nucleotide exchange factor 4 (EPAC2) (AID 1645884).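 Note: nucleotide exchange releases bodipy-GDP from Rap1 and this lowers its fluorescence; % is set by controls: 0 for no effect and ±100 for the full control effect; nearly all actives have a fitted effect of over 65% in size.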
Rap guanine nucleotide exchange factor 4 (Homo sapiens), sequence (Q8WZA2 whole entry, looked up): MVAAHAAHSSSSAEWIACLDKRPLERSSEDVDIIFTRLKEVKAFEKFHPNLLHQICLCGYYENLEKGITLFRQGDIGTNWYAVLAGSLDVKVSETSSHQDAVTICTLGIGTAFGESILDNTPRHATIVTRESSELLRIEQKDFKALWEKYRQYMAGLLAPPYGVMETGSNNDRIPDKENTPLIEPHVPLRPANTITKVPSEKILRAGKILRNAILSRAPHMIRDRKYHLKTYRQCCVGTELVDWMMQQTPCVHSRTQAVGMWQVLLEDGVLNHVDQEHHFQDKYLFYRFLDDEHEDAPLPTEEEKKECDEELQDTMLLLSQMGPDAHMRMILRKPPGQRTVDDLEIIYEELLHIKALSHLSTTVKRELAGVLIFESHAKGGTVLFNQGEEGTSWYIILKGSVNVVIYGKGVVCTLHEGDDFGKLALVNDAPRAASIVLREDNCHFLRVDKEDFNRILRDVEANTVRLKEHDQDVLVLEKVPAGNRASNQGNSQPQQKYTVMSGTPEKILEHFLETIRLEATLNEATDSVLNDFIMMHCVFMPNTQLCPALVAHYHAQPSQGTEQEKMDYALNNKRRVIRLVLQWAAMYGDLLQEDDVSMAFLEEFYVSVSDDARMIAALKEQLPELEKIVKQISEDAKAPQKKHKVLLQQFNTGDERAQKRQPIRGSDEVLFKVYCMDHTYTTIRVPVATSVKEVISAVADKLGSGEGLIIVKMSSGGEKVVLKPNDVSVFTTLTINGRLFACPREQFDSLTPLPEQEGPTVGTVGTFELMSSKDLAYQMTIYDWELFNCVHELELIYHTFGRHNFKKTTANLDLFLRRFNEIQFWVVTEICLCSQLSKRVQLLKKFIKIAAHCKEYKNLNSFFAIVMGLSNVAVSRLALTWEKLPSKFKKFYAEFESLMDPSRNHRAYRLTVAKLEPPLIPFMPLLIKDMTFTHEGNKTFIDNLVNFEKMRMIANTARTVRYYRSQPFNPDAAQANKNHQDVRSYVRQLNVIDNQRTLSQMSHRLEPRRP
For assay [14] the target is unchanged. Briefly: Confirmatory qHTS for antagonist of cAMP-regulated guanine nucleotide exchange factor 4 (EPAC2) (AID 1645885). Note: nearly all actives have a fitted effect of over 25% in size. Note: potency is the fitted concentration of half-maximal effect.

Records with an inconclusive call do not appear. Unmarked numbers belong to inactive results. The list shows a part of the results. The source made the active and inactive calls. Calls come from the whole dose curve; as a rule, active = well fitted curve in the direction sought with a large enough effect; inconclusive = small, poorly fitted or top-dose-only effect, or another doubt; inactive = no such curve, though single readings can be large; an effect the other way counts as inactive or inconclusive.

Rap guanine nucleotide exchange factor 3 (Homo sapiens), sequence (O95398 whole entry, looked up): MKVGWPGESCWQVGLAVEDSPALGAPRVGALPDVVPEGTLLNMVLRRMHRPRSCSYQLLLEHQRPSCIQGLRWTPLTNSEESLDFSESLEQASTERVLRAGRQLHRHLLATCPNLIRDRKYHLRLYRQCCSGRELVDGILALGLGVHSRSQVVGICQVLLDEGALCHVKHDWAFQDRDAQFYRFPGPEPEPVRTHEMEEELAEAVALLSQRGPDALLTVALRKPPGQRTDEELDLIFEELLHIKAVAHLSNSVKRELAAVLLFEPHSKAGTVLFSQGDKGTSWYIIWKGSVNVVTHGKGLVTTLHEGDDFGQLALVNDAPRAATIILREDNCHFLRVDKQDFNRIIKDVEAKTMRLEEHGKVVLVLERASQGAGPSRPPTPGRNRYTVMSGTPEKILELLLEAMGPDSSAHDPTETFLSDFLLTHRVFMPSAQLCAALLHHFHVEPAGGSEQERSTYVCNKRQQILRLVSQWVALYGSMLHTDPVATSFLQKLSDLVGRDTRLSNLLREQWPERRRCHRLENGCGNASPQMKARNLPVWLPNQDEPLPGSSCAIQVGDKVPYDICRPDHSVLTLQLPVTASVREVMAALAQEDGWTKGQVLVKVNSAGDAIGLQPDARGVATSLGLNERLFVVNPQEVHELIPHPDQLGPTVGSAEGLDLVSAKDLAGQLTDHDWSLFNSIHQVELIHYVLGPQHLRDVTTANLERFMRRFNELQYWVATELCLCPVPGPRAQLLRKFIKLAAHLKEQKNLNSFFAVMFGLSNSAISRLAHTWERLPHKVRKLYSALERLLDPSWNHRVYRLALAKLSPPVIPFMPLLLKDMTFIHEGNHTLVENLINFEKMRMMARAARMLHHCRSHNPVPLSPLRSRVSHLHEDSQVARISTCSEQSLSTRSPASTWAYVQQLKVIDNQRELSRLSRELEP
Bifunctional 3'-5' exonuclease/ATP-dependent helicase WRN (Homo sapiens), sequence (Q14191 whole entry, looked up): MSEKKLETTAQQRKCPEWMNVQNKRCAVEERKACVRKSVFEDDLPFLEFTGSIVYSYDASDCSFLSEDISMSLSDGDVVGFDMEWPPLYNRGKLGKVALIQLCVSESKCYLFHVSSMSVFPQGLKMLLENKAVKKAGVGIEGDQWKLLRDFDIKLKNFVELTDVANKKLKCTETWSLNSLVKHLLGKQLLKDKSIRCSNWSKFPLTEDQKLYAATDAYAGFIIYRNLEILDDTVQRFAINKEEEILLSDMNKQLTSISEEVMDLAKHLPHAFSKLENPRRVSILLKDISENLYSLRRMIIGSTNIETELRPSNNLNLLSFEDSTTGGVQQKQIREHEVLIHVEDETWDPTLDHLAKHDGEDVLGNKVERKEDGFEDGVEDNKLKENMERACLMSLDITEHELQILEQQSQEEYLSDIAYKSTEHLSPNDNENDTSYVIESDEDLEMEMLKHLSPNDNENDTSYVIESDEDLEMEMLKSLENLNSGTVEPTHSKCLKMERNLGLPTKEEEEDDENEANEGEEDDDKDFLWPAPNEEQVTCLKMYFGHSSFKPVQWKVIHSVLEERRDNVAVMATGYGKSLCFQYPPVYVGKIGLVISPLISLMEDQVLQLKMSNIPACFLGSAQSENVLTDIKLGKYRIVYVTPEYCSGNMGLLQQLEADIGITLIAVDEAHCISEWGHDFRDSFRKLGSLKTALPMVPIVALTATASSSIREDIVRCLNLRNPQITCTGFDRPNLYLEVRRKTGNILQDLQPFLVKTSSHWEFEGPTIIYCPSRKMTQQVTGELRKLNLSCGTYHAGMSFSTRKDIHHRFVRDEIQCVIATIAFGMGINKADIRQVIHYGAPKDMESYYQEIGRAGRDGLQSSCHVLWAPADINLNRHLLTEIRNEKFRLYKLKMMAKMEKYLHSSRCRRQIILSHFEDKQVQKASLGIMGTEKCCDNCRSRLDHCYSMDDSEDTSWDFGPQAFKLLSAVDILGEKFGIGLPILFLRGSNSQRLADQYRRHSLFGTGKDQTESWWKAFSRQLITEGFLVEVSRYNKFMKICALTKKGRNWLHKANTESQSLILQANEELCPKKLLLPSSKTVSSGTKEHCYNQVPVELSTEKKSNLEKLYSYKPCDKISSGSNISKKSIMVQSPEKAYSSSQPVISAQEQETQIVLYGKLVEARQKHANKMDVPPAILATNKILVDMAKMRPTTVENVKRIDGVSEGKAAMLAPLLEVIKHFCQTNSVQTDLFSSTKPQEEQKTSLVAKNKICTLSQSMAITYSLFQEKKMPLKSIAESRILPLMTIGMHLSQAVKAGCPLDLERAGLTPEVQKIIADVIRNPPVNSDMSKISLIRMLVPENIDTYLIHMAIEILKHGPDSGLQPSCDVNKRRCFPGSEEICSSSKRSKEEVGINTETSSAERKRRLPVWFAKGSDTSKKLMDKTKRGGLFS
Dual specificity protein kinase CLK4 (Homo sapiens), sequence (Q9HAZ1 whole entry, looked up): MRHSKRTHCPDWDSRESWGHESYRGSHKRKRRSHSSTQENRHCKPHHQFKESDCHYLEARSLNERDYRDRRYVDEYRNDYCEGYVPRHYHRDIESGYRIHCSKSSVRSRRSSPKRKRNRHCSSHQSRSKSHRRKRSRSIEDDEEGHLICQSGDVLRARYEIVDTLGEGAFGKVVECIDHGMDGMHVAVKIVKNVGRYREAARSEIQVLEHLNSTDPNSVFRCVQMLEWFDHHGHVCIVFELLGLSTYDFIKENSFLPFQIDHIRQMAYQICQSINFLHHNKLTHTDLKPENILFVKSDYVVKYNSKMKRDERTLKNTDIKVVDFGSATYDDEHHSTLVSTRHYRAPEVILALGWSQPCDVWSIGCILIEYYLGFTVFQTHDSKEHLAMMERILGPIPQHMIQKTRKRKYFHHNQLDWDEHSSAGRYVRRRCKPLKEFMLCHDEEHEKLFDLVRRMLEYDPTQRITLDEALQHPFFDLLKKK
Tyrosyl-DNA phosphodiesterase 1 (Homo sapiens), sequence (Q9NUW8 whole entry, looked up): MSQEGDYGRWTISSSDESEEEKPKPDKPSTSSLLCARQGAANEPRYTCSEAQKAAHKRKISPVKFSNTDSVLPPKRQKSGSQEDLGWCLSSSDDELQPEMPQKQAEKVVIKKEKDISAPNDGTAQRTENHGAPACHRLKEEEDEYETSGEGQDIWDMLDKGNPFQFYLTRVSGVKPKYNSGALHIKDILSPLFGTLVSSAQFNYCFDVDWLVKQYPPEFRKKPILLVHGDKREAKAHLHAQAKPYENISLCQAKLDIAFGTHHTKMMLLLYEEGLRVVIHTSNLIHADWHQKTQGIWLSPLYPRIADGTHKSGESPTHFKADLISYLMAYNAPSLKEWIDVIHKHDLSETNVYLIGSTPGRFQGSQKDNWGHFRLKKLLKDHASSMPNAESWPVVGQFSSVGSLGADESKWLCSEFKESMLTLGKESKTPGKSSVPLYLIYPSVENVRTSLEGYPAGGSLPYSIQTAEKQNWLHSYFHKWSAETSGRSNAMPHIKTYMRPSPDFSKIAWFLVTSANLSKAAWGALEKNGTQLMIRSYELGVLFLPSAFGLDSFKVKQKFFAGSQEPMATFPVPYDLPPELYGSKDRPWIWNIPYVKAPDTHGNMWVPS

With `CCNc1ncc2nc(-c3cccs3)c(=O)n(CCC#N)c2n1`, the Potency in assay [1] was 6.31 µM (active); in [2], 1.26 µM (active). For the same compound, the Potency entry in assay [3] was “inactive”.
In the case of `O=C(O)c1ccc(COc2ccccc2/C=C2/NC(=O)N(c3cccc(Cl)c3)C2=O)cc1`, the Potency in [4] is 10 µM (active).
`O=[N+]([O-])c1c(Nc2ccccn2)cc(Cl)c2nonc12`: in assay [5], the Potency entry is “inactive”.
`COc1cccc(/C=N/NC(=O)c2[nH]nc3c2CCc2ccccc2-3)c1O`: the Potency in assay [6] is 21.5 µM (active); in [8] it was 6.81 µM (active). Further, the compound was called inactive in assay [7].
For `Cn1ccc(=Nc2ccc(NC(=O)c3ccc(N=c4ccn(C)c5ccc([N+](=O)[O-])cc45)cc3)cc2)cc1`, the Potency in [9] is 9.53 µM (active); in assay [10], 4.23 µM (active).
As for `COc1cccc(Nc2nnc(-c3cc4ccc(O)cc4oc3=O)s2)c1`, in assay [11], the Potency entry was “inactive”.
Turning to `CCc1ccc(-c2cc(C)no2)cc1S(=O)(=O)N1CCC(C)CC1`, the Potency result in assay [12] and in assay [13] was “inactive” in each case.
On to `Cn1c(SCC(=O)c2ccc3c(c2)Cc2ccccc2-3)nnc1-c1ccccc1`, for which the Potency entry in assay [12] and in assay [14] was “inactive” in each case. For the same compound, in [13], the activation was 0% [at 17.1 µM, percent relative to cAMP agonist control].
As to `CSc1cccc(N2CC(C(=O)Nc3cccc(S(=O)(=O)N4CCCC4)c3)CC2=O)c1` (centres undefined), the Potency result in [12] and in assay [14] was “inactive” in each case. In addition, in [13], the activation is 4.48% [at 17.1 µM, percent relative to cAMP agonist control].
`Cc1ccnc(NC(=O)C2CCN(S(=O)(=O)c3cccc(C(F)(F)F)c3)CC2)c1`: the Potency result in assay [12], in [13] and in assay [14] was “inactive” throughout.
Take `CCOc1cc(S(=O)(=O)Nc2ccccc2CC)ccc1Cl`: in [12], the Potency entry is “inactive”. For the same compound, the activation in assay [13] was 8.65% [at 17.1 µM, percent relative to cAMP agonist control].
On to `COc1ccc(S(=O)(=O)/N=C2/NC(=O)/C(=C\c3cc(OC)c(OC)cc3[N+](=O)[O-])S2)cc1`, for which the Potency entry in assay [12] and in assay [14] was “inactive” each time. Besides, the activation in assay [13] is 0% [at 17.1 µM, percent relative to cAMP agonist control].
Consider `O=C(Nc1c(-c2ccc3c(c2)OCO3)[nH][nH]c1=O)c1ccccc1`, for which the Potency result in [12], in [13] and in assay [14] was “inactive” throughout.
Take `COc1ccc(SC[C@H](C)CN2CC[C@H](C(C)(C)C)CCC2=O)cc1`: the Potency entry in assay [12] and in assay [13] was “inactive” in each case. Moreover, in [14], the Potency was 35 µM (active).
Turning to `CC1CC(C)CN(C(=S)SCc2nc(N)nc(Nc3ccccc3)n2)C1` (centres undefined), the Potency entry in assay [12] and in [13] was “inactive” in each case.
Turning to `Cc1ccccc1/C=C1\SC(=S)N(/N=C/c2cc([N+](=O)[O-])ccc2O)C1=O`, the Potency result in assay [12], in [13] and in [14] was “inactive” in each case.
As for `c1ccc(-c2onc(-c3ccco3)c2-c2ccc3[nH]ccc3c2)cc1`, the Potency entry in assay [12] and in [13] was “inactive” throughout.
Regarding `Cc1cccc(CN2Cc3cccc4c3[C@H](C=CC4)CC2=O)c1`, the Potency entry in assay [12] and in assay [13] was “inactive” each time. The Potency in assay [14] is 44.1 µM (active).
For the compound `c1ccc(-c2onc(-c3ccco3)c2-c2ccc3c(c2)OCO3)cc1`, the Potency entry in assay [12] and in assay [13] was “inactive” in each case.
`Cc1onc(-c2ccccc2Cl)c1C(=O)OCc1cnc(Cl)s1`: the Potency result in assay [12] is “inactive”.
Consider `N#CC(c1ccccc1)C(CC(=NO)c1ccccc1)c1ccccc1` (centres undefined), for which the Potency entry in assay [12] and in [13] was “inactive” each time.
As for `c1ccc(C(c2cccs2)c2c[nH]c3ccccc23)cc1` (centres undefined), in assay [12], the Potency entry was “inactive”.
On the same count and under the same terms, the same measure for `Cc1cc(C)c(S(=O)(=O)Nc2ccc3c(c2)CCC3)c(C)c1`: “inactive”.
Take `CCc1nc2ccc(C(=O)Nc3ccc(OC)c(OC)c3)cn2c1N(C)CCC(C)C`: the Potency entry in assay [12] and in assay [14] was “inactive” in each case. Besides, the activation in assay [13] was 6.16% [at 17.1 µM, percent relative to cAMP agonist control].
On to `CC(C)C[C@@H](COc1ccccc1)N1CCN(CCc2ccccc2)CCC1=O`, for which the Potency result in [12] and in [13] was “inactive” in each case.
With `O=C1NC[C@H](Cc2ccccc2)N(C[C@@H]2CCCN2C[C@H](Cc2ccc(O)cc2)N2C[C@H](Cc3ccc(O)cc3)N(CC3CCCCC3)C(=O)C2=O)C1=O`, the Potency entry in assay [12] and in assay [14] was “inactive” throughout. The activation in assay [13] is 15.7% [at 17.1 µM, percent relative to cAMP agonist control].
As for `COC(=O)[C@]12CCCCC=C1N(Cc1ccco1)C(=O)[C@H](CC(=O)NCc1cccs1)C2`, the Potency result in [12], in assay [13] and in assay [14] was “inactive” each time.
As for `Cn1c(N)c(C(=O)COC(=O)CCCOc2ccc(Cl)cc2Cl)c(=O)n(C)c1=O`, the Potency entry in assay [12] and in assay [13] was “inactive” in each case. The Potency in [14] is 37.9 µM (active).

Values taken from PubChem BioAssay (NCATS).
